Reference: PubChem BioAssay (NCI)
The panel holds about 83,000 compounds, 20% with a hit somewhere; the sample as a whole holds those more often.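 Assay: single dose, 48 h. Readout: percent growth (0 = no net growth; negative = cell death). Active: <10.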 The source made the active and inactive calls.

What was measured:
Assay in all cases: NCI-60 one-dose screen, 48 h (100 = growth as untreated, 0 = no growth, -100 = all killed)
Conditions in all cases: 10 µM unless noted
[1] = system: HCT-15 colon
[2] = system: HT29 colon
[3] = system: SNB-75 CNS
[4] = system: SNB-19 CNS
[5] = system: U251 CNS
[6] = system: PC-3 prostate
[7] = system: SK-MEL-5 melanoma
[8] = system: UACC-62 melanoma
[9] = system: LOX IMVI melanoma
[10] = system: SK-MEL-28 melanoma

Measured: growth

CCNC(=O)c1[nH]cc(-c2ccccc2)c1-c1cc(OC)c2c(c1OC)OCO2
inactive: [1] 103% | [2] 112% | [3] 91.4% | [4] 98.6% | [5] 103% | [6] 93.1% | [7] 89.8% | [8] 92.2% | [9] 95.1% | [10] 108%

CCC(=C(c1ccc(OCCN2CCCC2)cc1)c1ccc(OCCN2CCCC2)cc1)c1ccc(Cl)cc1
active: [1] -70.5% | [2] -49.9% | [3] -58.2% | [4] -19% | [5] -77.4% | [6] -7.15% | [7] -83.4% | [8] -46.9% | [9] -90.3% | [10] -81.7%

CCN(CC)c1ccc(/C=C/C(=O)c2ccc(Nc3nc(Nc4ccccc4)nc(Nc4ccccc4)n3)cc2)cc1
inactive: [1] 32.4% | [2] 49.8% | [3] 26.8% | [4] 67.5% | [5] 43.4% | [6] 34.1% | [7] 40.7% | [8] 54.8% | [9] 40.3% | [10] 65.6%

CCSc1nc(NC)c2cc(-c3ccc(C(F)(F)F)cc3)ccc2n1
inactive: [1] 95.5% | [2] 98.9% | [3] 99.4% | [4] 97% | [5] 103% | [6] 94.9% | [7] 97.9% | [8] 92.9% | [9] 106% | [10] 95%

COc1ccc(C2c3sc4c(F)cccc4c3Oc3nc[nH]c(=O)c32)cc1 (stereo not given)
inactive: [1] 74.9% | [2] 107% | [3] 88.2% | [4] 79% | [5] 89.7% | [6] 65.8% | [7] 75.4% | [8] 60.1% | [9] 82.9% | [10] 92.6%

Cc1ccc(Sc2nnc(/N=C3\C(=O)Nc4ccccc43)s2)cc1
inactive: [1] 105% | [2] 111% | [3] 87.5% | [4] 101% | [5] 97.4% | [6] 99.7% | [7] 107% | [8] 103% | [9] 97.8% | [10] 105%

CN(CCn1sc(=O)n(Cc2ccccc2)c1=O)Cc1ccc2c(Cl)cc(Cl)c(O)c2n1
inactive: [1] 16.3% | [2] 39.9% | [3] 74.6% | [4] 39.7% | [5] 27% | [6] 35.5% | [7] 59.5% | [8] 29.8% | [9] 30.7% | [10] 59.8%

CC(C)CCC[C@@H](C)[C@H]1CC[C@H]2[C@@H]3CC=C4C[C@@H](C(C(=O)O)C(=O)O)CC[C@]4(C)[C@H]3CC[C@]12C
inactive: [4] 18.6%
active: [1] -6.36% | [2] -35.1% | [3] -61.1% | [5] -46.8% | [6] -5.95% | [7] -96% | [8] -53.4% | [9] -29.3% | [10] -49.6%

CNC(=O)c1cc(Oc2ccc3c(c2)sc2nc(-c4cc(OC)c(OC)c(OC)c4)cn23)ccn1
active: [7] -13.9%
inactive: [1] 54.1% | [2] 65.3% | [3] 50.3% | [4] 82.2% | [5] 61.9% | [6] 34.3% | [8] 44.5% | [9] 58% | [10] 63.5%

C#CCOc1ccc2ncnc(Nc3cccc(NC(=O)C=C)c3)c2c1
inactive: [1] 71.1% | [2] 42.7% | [3] 60.5% | [4] 73.9% | [5] 73.1% | [6] 82.2% | [7] 77.5% | [8] 64.1% | [9] 62.5% | [10] 86.3%

O=C(Cn1c(-c2ccc([N+](=O)[O-])cc2)nc2ccccc21)NNC(=O)c1cccnc1
inactive: [1] 80.9% | [2] 77.2% | [3] 53.3% | [4] 86.5% | [5] 77.9% | [6] 69% | [7] 83.8% | [8] 66.2% | [9] 65.3% | [10] 108%

N#Cc1cccc(-c2c(-c3ccc4ccccc4c3)oc3ccccc3c2=O)c1
inactive: [1] 33.9% | [2] 10.9% | [3] 51.1% | [4] 53.7% | [5] 45.6% | [6] 34.1% | [7] 31% | [8] 33.9% | [9] 50.7% | [10] 58%

CCc1ccc(C(=O)/C=C/C23c4ccccc4C(c4ccccc42)C2C(=O)NC(=O)C23)cc1 (stereo not given)
inactive: [3] 26.3% | [4] 12% | [6] 13.3% | [7] 10%
active: [1] -10.3% | [2] 1.59% | [5] -25% | [8] -6.86% | [9] -68.7% | [10] -23.7%

O=C(Nc1ncc(Cc2ccc(Cl)c(C(F)(F)F)c2)s1)c1ccc2nnsc2c1
active: [8] 6.95%
inactive: [1] 40.4% | [2] 57.7% | [3] 90.8% | [4] 46.2% | [5] 42.7% | [6] 38.3% | [7] 38.3% | [9] 29.3% | [10] 54.7%

COc1ccc(OC)c(-c2c(C#N)c(-c3cccs3)nc3c2c(-c2ccccc2)nn3-c2ccccc2)c1
inactive: [1] 104% | [2] 97.4% | [3] 89% | [4] 96.6% | [5] 100% | [6] 93.5% | [7] 102% | [8] 90.2% | [9] 104% | [10] 107%

Cc1ccc(-c2cc(-c3ccc(Cl)cc3)nc(NC(=O)c3cccnc3)n2)cc1
inactive: [1] 94.5% | [2] 109% | [3] 99.8% | [4] 94.6% | [5] 101% | [6] 85.5% | [7] 93.6% | [8] 76% | [9] 95.7% | [10] 106%

CCN(CC)CCSc1nc(-c2ccccc2)c(C#N)c(=O)[nH]1
inactive: [1] 117% | [2] 142% | [3] 129% | [4] 101% | [5] 105% | [6] 116% | [7] 85.1% | [8] 108% | [9] 99.9% | [10] 110%

O=C(c1ccc(-c2ccccc2)cc1)c1ccc([N+](=O)[O-])cc1
inactive: [1] 103% | [2] 104% | [3] 105% | [4] 101% | [5] 99% | [6] 86.7% | [7] 97.3% | [8] 92.7% | [9] 98.4% | [10] 122%

O=C(/C=C/c1cn(-c2ccccc2)nc1-c1ccc([N+](=O)[O-])cc1)c1ccc(Cl)cc1
inactive: [1] 46.8% | [2] 52.5% | [4] 52.8% | [6] 58.8% | [7] 71.5% | [8] 58.9% | [9] 37.8% | [10] 56.7%
active: [3] -5.08% | [5] 9.68%

N=C(N)c1ccc(-c2ccc(-c3cc(Cl)cc(Cl)c3)o2)o1
inactive: [7] 16.2%
active: [1] -89.3% | [2] -81.1% | [3] -68.9% | [4] -64.9% | [5] -89.9% | [6] -25.8% | [8] -81% | [9] -83.6% | [10] -80.2%

CCN(CC)CCOc1ccc(C(=C(C)c2ccc(Cl)cc2)c2ccc(OCCN(CC)CC)cc2)cc1
active: [1] -76.9% | [2] -74.8% | [3] -92.6% | [4] -81.8% | [5] -81.6% | [6] -59.3% | [7] -98% | [8] -78.1% | [9] -88.5% | [10] -88.5%

CCN(CC)CCNC(=O)c1cn2ncnc(Oc3ccc(NC(=O)Nc4ccc(Cl)c(C(F)(F)F)c4)c(F)c3)c2c1C
active: [1] -38.7% | [2] -42.3% | [3] -7.89% | [4] -48% | [5] -48.6% | [6] 7.99% | [7] -20.3% | [8] -46.2% | [9] -95.4% | [10] -86.6%

COc1cccc([C@H]2c3[nH]c4ccccc4c3C[C@H]3C(=O)N(CCCCCCC(=O)NO)CC(=O)N23)c1
active: [3] 7.84%
inactive: [1] 105% | [2] 56.7% | [4] 68.4% | [5] 61.5% | [6] 42.5% | [7] 49.8% | [8] 36.8% | [9] 49.4% | [10] 43%

COc1ccc(-c2csc(N(C(=O)N3CCN(c4cc5c(cc4F)c(=O)c(C(=O)O)cn5C4CC4)CC3)c3ccccc3)n2)cc1
inactive: [3] 22.5% | [4] 20.8% | [5] 19.1% | [8] 13% | [10] 36.3%
active: [1] 9.72% | [2] 3.36% | [6] 9.97% | [7] -21.6% | [9] 2.06%

Cc1ccc(Cl)cc1Nc1nc(C(F)(F)F)ccc1C(=O)N/N=C/c1cccnc1
inactive: [1] 19.2% | [2] 34.6% | [3] 52% | [4] 36.8% | [6] 32.4% | [8] 27.6% | [9] 18.6% | [10] 39.9%
active: [5] 2.89% | [7] -16.4%

CCN1CCN(c2cc(C(=O)Nc3nc(-c4cc(OC)c(OC)c(OC)c4)cs3)cc(C(F)(F)F)c2)CC1
inactive: [1] 36.4% | [2] 18.3% | [3] 57% | [4] 80.7% | [5] 60.9% | [6] 57.1% | [7] 53.7% | [8] 75.4% | [9] 38.6% | [10] 51.8%
